Measured values reported in the supplement of paper PMC4466140.

Tests used:
Test in all cases: SPOT peptide array binding signal intensity (averaged, normalized) (arbitrary units (background-subtracted, floor 0; scale differs between SH3 domains)); higher = stronger binding of the SH3 domain to the peptide
[1] = target: SpBzz1-D2
How it was run: (§1)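 Peptides were synthetic 15-mers on cellulose membranes, with every cysteine replaced by serine. They were incubated overnight at 4°C with GST-SH3 domains from four yeast species at 10 μg/ml in TBS-based blocking buffer. Binding signal, the replicate-averaged normalized and background-subtracted spot intensity, is in arbitrary units that differ between domains.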

[2] = target: SpCyk3
How it was run: as §1

[3] = target: SpHof1
How it was run: as §1

[4] = target: SpHof1-2
How it was run: as §1

[5] = target: SpHof1-3
How it was run: as §1

[6] = target: SpHse1
How it was run: as §1

[7] = target: SpLsb1
How it was run: as §1

[8] = target: SpLsb4
How it was run: as §1

[9] = target: SpMyo1
How it was run: as §1

[10] = target: SpNbp2
How it was run: as §1

[11] = target: SpPex13
How it was run: as §1

[12] = target: SpRvs167
How it was run: as §1

[13] = target: SpSla1-D1-D2
How it was run: as §1

[14] = target: SpSla1-D3
How it was run: as §1

[15] = target: AgAbp1
How it was run: as §1

[16] = target: AgBbc1
How it was run: as §1

[17] = target: AgBem1-D1
How it was run: as §1

[18] = target: AgBzz1-D1
How it was run: as §1

[19] = target: AgBzz1-D2
How it was run: as §1

[20] = target: AgCyk3
How it was run: as §1

[21] = target: AgFus1
How it was run: as §1

[22] = target: AgHof1
How it was run: as §1

[23] = target: AgHse1
How it was run: as §1

[24] = target: AgLsb1
How it was run: as §1

[25] = target: AgLsb4
How it was run: as §1

[26] = target: AgMyo5
How it was run: as §1

[27] = target: AgNbp2
How it was run: as §1

[28] = target: AgRvs167
How it was run: as §1

[29] = target: AgSho1
How it was run: as §1

[30] = target: AgSla1-D1-D2
How it was run: as §1

[31] = target: AgSla1-D3
How it was run: as §1

[32] = target: CaAbp1-D1
How it was run: as §1

[33] = target: CaAbp1-D2
How it was run: as §1

[34] = target: CaBbc1
How it was run: as §1

[35] = target: CaBem1-D1
How it was run: as §1

[36] = target: CaBzz1-D1
How it was run: as §1

[37] = target: CaBzz1-D2
How it was run: as §1

[38] = target: CaCyk3
How it was run: as §1

[39] = target: CaFus1
How it was run: as §1

[40] = target: CaHof1
How it was run: as §1

[41] = target: CaHse1
How it was run: as §1

[42] = target: CaLsb1
How it was run: as §1

[43] = target: CaLsb4
How it was run: as §1

[44] = target: CaMyo5
How it was run: as §1

[45] = target: CaNbp2
How it was run: as §1

[46] = target: CaRvs167
How it was run: as §1

[47] = target: CaRvs167-3
How it was run: as §1

[48] = target: CaSho1
How it was run: as §1

[49] = target: CaSla1-D1-D2
How it was run: as §1

[50] = target: CaSla1-D3
How it was run: as §1

[51] = target: ScAbp1
How it was run: as §1

[52] = target: ScBbc1
How it was run: as §1

[53] = target: ScBem1-D1
How it was run: as §1

[54] = target: ScBzz1-D1
How it was run: as §1

[55] = target: ScBzz1-D2
How it was run: as §1

[56] = target: ScCyk3
How it was run: as §1

[57] = target: ScFus1
How it was run: as §1

[58] = target: ScHof1
How it was run: as §1

[59] = target: ScHse1
How it was run: as §1

[60] = target: ScLsb1
How it was run: as §1

[61] = target: ScLsb2
How it was run: as §1

[62] = target: ScLsb3
How it was run: as §1

[63] = target: ScLsb4
How it was run: as §1

[64] = target: ScMyo3
How it was run: as §1

[65] = target: ScMyo5
How it was run: as §1

[66] = target: ScNbp2
How it was run: as §1

[67] = target: ScPex13
How it was run: as §1

[68] = target: ScRvs167
How it was run: as §1

[69] = target: ScSho1
How it was run: as §1

[70] = target: ScSla1-D1-D2
How it was run: as §1

[71] = target: ScSla1-D3
How it was run: as §1

[72] = target: SpAbp1-D1
How it was run: as §1

[73] = target: SpBbc1
How it was run: as §1

[74] = target: SpBzz1-D1
How it was run: as §1

B1: unnamed (peptide)
chain: NVLRKILEIPLHSFS
For B1, the “SPOT peptide array binding signal intensity” value [1] was no more than 0, the “SPOT peptide array binding signal intensity” value [2] was 0.5 and the “SPOT peptide array binding signal intensity” value [3] was 2. For the same binder, the “SPOT peptide array binding signal intensity” value [4] was no more than 0, the “SPOT peptide array binding signal intensity” value [5] was 591 and the “SPOT peptide array binding signal intensity” value [6] was 2430. For the same binder, the “SPOT peptide array binding signal intensity” value [7] was no more than 0, the “SPOT peptide array binding signal intensity” value [8] was no more than 0 and the “SPOT peptide array binding signal intensity” value [9] was no more than 0. The “SPOT peptide array binding signal intensity” value [10] was 32.5, the “SPOT peptide array binding signal intensity” value [11] was 2 and the “SPOT peptide array binding signal intensity” value [12] was no more than 0. The “SPOT peptide array binding signal intensity” value [13] was no more than 0 and the “SPOT peptide array binding signal intensity” value [14] was no more than 0.

B2: unnamed (peptide)
chain: DKKTKPTPPPKPSHL
B2 was tested, and the “SPOT peptide array binding signal intensity” value [15] was 1090, the “SPOT peptide array binding signal intensity” value [16] was 24.8 and the “SPOT peptide array binding signal intensity” value [17] was no more than 0. The “SPOT peptide array binding signal intensity” value [18] was 61, the “SPOT peptide array binding signal intensity” value [19] was 34.5 and the “SPOT peptide array binding signal intensity” value [20] was 1. The “SPOT peptide array binding signal intensity” value [21] was 6, the “SPOT peptide array binding signal intensity” value [22] was 18.5 and the “SPOT peptide array binding signal intensity” value [23] was no more than 0. For the same binder, the “SPOT peptide array binding signal intensity” value [24] was no more than 0, the “SPOT peptide array binding signal intensity” value [25] was no more than 0 and the “SPOT peptide array binding signal intensity” value [26] was no more than 0. The “SPOT peptide array binding signal intensity” value [27] was no more than 0, the “SPOT peptide array binding signal intensity” value [28] was 0.167 and the “SPOT peptide array binding signal intensity” value [29] was 45. The “SPOT peptide array binding signal intensity” value [30] was no more than 0, the “SPOT peptide array binding signal intensity” value [31] was 2 and the “SPOT peptide array binding signal intensity” value [32] was 1790. For the same binder, the “SPOT peptide array binding signal intensity” value [33] was 3130, the “SPOT peptide array binding signal intensity” value [34] was 50.8 and the “SPOT peptide array binding signal intensity” value [35] was no more than 0. For the same binder, the “SPOT peptide array binding signal intensity” value [36] was 1480, the “SPOT peptide array binding signal intensity” value [37] was 262 and the “SPOT peptide array binding signal intensity” value [38] was no more than 0. The “SPOT peptide array binding signal intensity” value [39] was no more than 0, the “SPOT peptide array binding signal intensity” value [40] was 0.75 and the “SPOT peptide array binding signal intensity” value [41] was 8.5. For the same binder, the “SPOT peptide array binding signal intensity” value [42] was 0.5, the “SPOT peptide array binding signal intensity” value [43] was no more than 0 and the “SPOT peptide array binding signal intensity” value [44] was no more than 0. For the same binder, the “SPOT peptide array binding signal intensity” value [45] was no more than 0, the “SPOT peptide array binding signal intensity” value [46] was 0.333 and the “SPOT peptide array binding signal intensity” value [47] was 3.5. The “SPOT peptide array binding signal intensity” value [48] was 24, the “SPOT peptide array binding signal intensity” value [49] was no more than 0 and the “SPOT peptide array binding signal intensity” value [50] was no more than 0. The “SPOT peptide array binding signal intensity” value [51] was 2120, the “SPOT peptide array binding signal intensity” value [52] was no more than 0 and the “SPOT peptide array binding signal intensity” value [53] was no more than 0. The “SPOT peptide array binding signal intensity” value [54] was 1, the “SPOT peptide array binding signal intensity” value [55] was 46.5 and the “SPOT peptide array binding signal intensity” value [56] was no more than 0. For the same binder, the “SPOT peptide array binding signal intensity” value [57] was 1, the “SPOT peptide array binding signal intensity” value [58] was 1.5 and the “SPOT peptide array binding signal intensity” value [59] was 16.5. The “SPOT peptide array binding signal intensity” value [60] was no more than 0, the “SPOT peptide array binding signal intensity” value [61] was no more than 0 and the “SPOT peptide array binding signal intensity” value [62] was 1270. The “SPOT peptide array binding signal intensity” value [63] was no more than 0, the “SPOT peptide array binding signal intensity” value [64] was 0.5 and the “SPOT peptide array binding signal intensity” value [65] was no more than 0. For the same binder, the “SPOT peptide array binding signal intensity” value [66] was 4, the “SPOT peptide array binding signal intensity” value [67] was 138 and the “SPOT peptide array binding signal intensity” value [68] was no more than 0. For the same binder, the “SPOT peptide array binding signal intensity” value [69] was 280, the “SPOT peptide array binding signal intensity” value [70] was no more than 0 and the “SPOT peptide array binding signal intensity” value [71] was 3. The “SPOT peptide array binding signal intensity” value [72] was 2240, the “SPOT peptide array binding signal intensity” value [73] was 3.5 and the “SPOT peptide array binding signal intensity” value [74] was 235. For the same binder, the “SPOT peptide array binding signal intensity” value [1] was no more than 0, the “SPOT peptide array binding signal intensity” value [2] was no more than 0 and the “SPOT peptide array binding signal intensity” value [3] was 0.75. The “SPOT peptide array binding signal intensity” value [4] was 6.5, the “SPOT peptide array binding signal intensity” value [5] was 86 and the “SPOT peptide array binding signal intensity” value [6] was 0.75. The “SPOT peptide array binding signal intensity” value [7] was 138, the “SPOT peptide array binding signal intensity” value [8] was no more than 0 and the “SPOT peptide array binding signal intensity” value [9] was no more than 0. For the same binder, the “SPOT peptide array binding signal intensity” value [10] was no more than 0, the “SPOT peptide array binding signal intensity” value [11] was 1.5 and the “SPOT peptide array binding signal intensity” value [12] was 33.3. For the same binder, the “SPOT peptide array binding signal intensity” value [13] was no more than 0 and the “SPOT peptide array binding signal intensity” value [14] was 1.
